POLI inh: blocks human DNA polymerase iota activity; Q9UNA4; Pol iota fluorescent replication assay, 10 min; Potency, µM (doses to about 115 µM), hits mostly inhibitors; 1% of 390,000 active; AID 588590
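Fluorescent replication assay read twice, at 0 min and 10 min after adding 50 nM (final) substrate. Enzyme (10 nM) and compounds were first incubated 15 min at room temperature; enzyme-free buffer wells were negative controls.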
Pol eta inh: DNA polymerase eta (human) inhibition; 1.2% of 390,000 active; Q9Y253; recombinant Pol eta, fluorescent DNA replication assay; Potency, µM (series often up to 114 µM), most hits filed as inhibitors
Target sequence (Q9Y253 whole entry, looked up): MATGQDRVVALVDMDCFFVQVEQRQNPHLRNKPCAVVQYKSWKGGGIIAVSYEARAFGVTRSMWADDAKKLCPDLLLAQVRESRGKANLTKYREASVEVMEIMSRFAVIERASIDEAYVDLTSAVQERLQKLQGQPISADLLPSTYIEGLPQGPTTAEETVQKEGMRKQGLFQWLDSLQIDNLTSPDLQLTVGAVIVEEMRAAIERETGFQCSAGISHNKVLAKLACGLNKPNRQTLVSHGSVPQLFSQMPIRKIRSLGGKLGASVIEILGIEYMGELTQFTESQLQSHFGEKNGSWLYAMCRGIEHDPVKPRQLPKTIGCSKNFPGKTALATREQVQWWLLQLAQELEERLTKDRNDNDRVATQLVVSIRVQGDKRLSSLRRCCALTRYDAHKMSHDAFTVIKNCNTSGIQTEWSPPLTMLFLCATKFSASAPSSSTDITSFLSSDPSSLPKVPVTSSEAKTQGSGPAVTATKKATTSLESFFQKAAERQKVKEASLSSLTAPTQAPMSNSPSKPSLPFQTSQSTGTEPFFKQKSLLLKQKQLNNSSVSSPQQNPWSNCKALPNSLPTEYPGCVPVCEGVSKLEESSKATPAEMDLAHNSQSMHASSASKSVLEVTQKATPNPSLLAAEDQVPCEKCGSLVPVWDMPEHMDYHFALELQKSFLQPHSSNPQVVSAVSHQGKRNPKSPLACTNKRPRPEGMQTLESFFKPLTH
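Pol eta (10 nM) was preincubated with compounds for 15 min at room temperature, after which fluorescent replication substrate (50 nM final) was added to start the reaction. Fluorescence was read kinetically at 0 and 10 min.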
Tb PGK inh: blocks T. brucei phosphoglycerate kinase. 0.043% of 380,000 active. AID 602233. PGK/GAPDH coupled, Kinase-Glo luminescence, 60 min. Potency, µM (titrated, usually from 57.5 µM), most hits filed as inhibitors. P07378; further: nearly all actives have a fitted effect of over 60% in size
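Recombinant glycosomal PGK reaction used 1,3-bisphosphoglycerate generated in-well by GAPDH (100nM final) in 100mM TEA pH 7.6, 5mM MgCl2, 0.01% Tween-20. After 60 minutes at room temperature, ATP was read by Kinase-Glo Plus luminescence end-point.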
POLB inh: blocks human DNA polymerase beta activity. P06746. Pol beta primer extension/strand displacement, fluorescence kinetic. Potency, µM (doses to about 114 µM), actives largely listed as inhibitors. 1.3% of 340,000 active. AID 485314
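Kinetic readout of DNA synthesis with strand displacement by Pol beta. Compound and 10 nM enzyme sit 15 min at room temperature; 50 nM substrate starts the reaction, read immediately and at 10 min.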
POLK inh: blocks human DNA polymerase kappa activity. purified Pol kappa, fluorescent DNA synthesis assay, 10 min. Potency, µM (highest dose often 107 µM), usual class: inhibitors. 0.53% of 400,000 active. AID 588579
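Fluorescent qHTS in 1536-well format: enzyme (10 nM) and compound sat 15 min at room temperature before 50 nM substrate (final) was added. Signal taken at 0 and 10 min; no-enzyme buffer wells were negative controls.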
FEN1 inh: inhibitors of human flap endonuclease 1. P39748. Recombinant FEN1 flap cleavage, fluorescence, 15 min. Potency, µM (top dose mostly 114 µM), usual class: inhibitors. 0.35% of 390,000 active; further: nearly all actives have a fitted effect of over 65% in size
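Reaction started by adding substrate (50 nM final) to 10 nM enzyme after 15 min room-temperature compound preincubation. Reads at 0 and 15 min, with data normalized and fitted to a four-parameter Hill equation.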
A number is an active result; . = inactive; ? = inconclusive; / = not tested or not shown; ! = not confirmed by another sample. Compounds with a hit are over-represented: about 2.4% of the library has one in this group of screens. The call rests on the fitted dose curve; in most records, active means well fitted curve in the direction sought with a large enough effect; inconclusive means small, poorly fitted or top-dose-only effect, or another doubt; inactive means no such curve, though single readings can be large; an effect the other way counts as inactive or inconclusive.

SMILES	POLI inh	Pol eta inh	Tb PGK inh	POLB inh	POLK inh	FEN1 inh
CCCCCCCC(=O)N/N=C/c1ccc([N+](=O)[O-])o1	?	.	/	.	.	.
O=C(NCc1cccc(Br)c1)c1cnn(-c2ccc(F)cc2)c1-n1cccc1	.	.	.	.	.	.
COC(=O)c1sc2cccc(F)c2c1S(=O)(=O)N1CCN(c2ccc(F)cc2)CC1	.	.	.	.	.	.
CCS(=O)(=O)c1cccc(C(=O)Nc2ccc(-c3nc4ccccc4s3)c(O)c2)c1	?	?	.	20µM	.	.
COc1cc2c(NC3CCN(C)CC3)nc(N3CCCN(C)CC3)nc2cc1OCCCN1CCCCC1	?	/	/	/	.	22µM
Cc1ccc(-n2c(SCc3cc(=O)n4ccsc4n3)nnc2-c2cccnc2)c(C)c1	?	.	.	17.8µM	.	.
O=C(O)c1ccc(CN2C(=O)c3ccc(C(=O)O)cc3C2=O)cc1	.	.	.	.	.	.
Cc1ccc(-c2ccc(=O)n(CC(=O)NCc3ccco3)n2)cc1	.	.	.	.	.	.
COc1cccc(=O)c2c(C)n(C)c(C)c12	39.8µM	?	.	25.1µM	?	.
CCCCN(CC)C(=O)CCCn1c(=O)c2cccn2c2ccccc21	.	.	.	.	.	.
COc1nc(C#N)nc(N2CCCCC2)n1	.	/	/	/	.	.
CC[C@H](C)[C@H](N)C(=O)N[C@H](C(=O)N[C@@H](CO)C(=O)N[C@@H](C)C(=O)N[C@H](C(=O)N[C@H](C(=O)NCC(=O)N[C@H](C(=O)N[C@@H](CC(C)C)C(=O)O)[C@@H](C)CC)C(C)C)C(C)C)[C@@H](C)CC	/	/	/	/	.	/
O=c1cc(CN2CCN(Cc3ccccc3)CC2)c2ccc(O)c(O)c2o1	?	10µM	?	2.5µM	?	.
N#CC(C#N)=Cc1ccc(-c2ccc(S(=O)(=O)N=C(N)N)cc2)o1	?	20µM	.	.	.	.
CC(C)=C1C(=O)NN(c2ccc(C)c(Cl)c2)C1=O	79.4µM	.	.	?	?	.
COC(=O)c1cc2occc2n1CC(=O)Nc1ccc(N(C)C)cc1	.	.	.	.	.	.
COc1ccccc1N(CC(=O)Nc1ccc2c(c1)OCO2)S(=O)(=O)c1ccc(C)cc1	.	.	.	.	.	.
CN(Cc1ccccc1)C(=O)NC1CCCCC1	.	.	.	.	.	.
CCc1ccc2c(c1)C(NC(C)=O)C(=O)N2CCN1CCOCC1 (configuration not stated)	2.2µM	?	?	.	.	?
Cc1ccc(C)n1-c1ccc(C(=O)NN)cc1	16µM	.	.	.	?	.
Cc1ccc2c(=O)cc(C(=O)NCCc3ccc(S(N)(=O)=O)cc3)oc2c1	44.7µM	22.4µM	.	?	.	.
O=C(O)c1cc(-n2cccc2)ccc1N1CCOCC1	.	50µM	.	.	?	.
COCCCNC(=O)CN1C(=O)c2cccnc2Sc2ccccc21	.	.	.	.	.	.
